Reference: PubChem BioAssay (Tox21)
Records with an inconclusive call do not appear. Where a call stands in place of a potency, no number is given. Where a structure was tested more than once in an assay, its records may differ in their call. Activity calls are given as the source filed them. Unless noted, the call rests on the fitted dose curve.

What was measured:
[1] = qHTS assay to identify small molecule antagonists of the vitamin D receptor (VDR) signaling pathway - cell viability counter screen (AID 743225; active means well fitted curve in the direction sought with a large enough effect in the repeat runs; an effect the other way counts as inactive or inconclusive; further: nearly all actives have a fitted effect of over 50% in size)
Method in brief: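 In this counter screen, VDR-bla HEK 293T cells receive test compound plus 3 nM final calcitriol for 16 h at 37C. Room-temperature steps of 2 h with the beta-lactamase substrate, then 30 min with CellTiter-Glo, precede the luminescence read.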

[2] = qHTS assay to identify small molecule agonists of the NFkB signaling pathway (AID 1159509; active means well fitted curve in the direction sought with a large enough effect in the signal ratio in the repeat runs, not every such curve was filed as active; the % refers to the signal ratio; further: series mostly up to about 61 µM)
Method in brief: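 NFkB-bla ME-180 cells carry a beta-lactamase reporter under an NF-kB response element. They were plated overnight, then exposed to compounds for 5 h at 37 C. Read-out is LiveBLAzer FRET after 1.5 hr at room temperature (405 nm excitation; 460/530 nm emission).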

[3] = qHTS assay to identify small molecule agonists of the NFkB signaling pathway - cell viability counter screen (AID 1159515); further: series mostly up to about 61 µM; nearly all actives have a fitted effect of over 55% in size
Method in brief: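 Multiplexed viability readout: after the 5 hr compound exposure and 1.5 hr FRET substrate step, CellTiter-Glo reagent went into the same NFkB-bla ME-180 wells; ATP luminescence was measured after 30 min at room temperature.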

[4] = qHTS assay to identify small molecule agonists of the endoplasmic reticulum stress response signaling pathway (AID 1159516; active means well fitted activation curve with a large enough effect in the signal ratio in the repeat runs, not every such curve was filed as active; the % refers to the signal ratio)
Method in brief: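 Tox21 10K library screened in quantitative HTS format on ESRE-bla HeLa cells, a beta-lactamase reporter under ER stress response element control; 5 hr treatment, FRET read.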

[5] = qHTS assay to identify small molecule agonists of the endoplasmic reticulum stress response signaling pathway - cell viability counter screen (AID 1159517); further: series mostly up to about 61 µM; nearly all actives have a fitted effect of over 50% in size
Method in brief: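 ESRE-bla HeLa cells, 1,500 per well, seeded overnight then treated with compounds for 5 hr at 37 C. After the beta-lactamase read, viability in the same wells is measured by CellTiter-Glo luminescence after 30 min at room temperature.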

[6] = qHTS assay to identify small molecule antagonists of the retinoid-related orphan receptor gamma (ROR-gamma) signaling pathway - cell viability counter screen (AID 1159520; active means well fitted curve in the direction sought with a large enough effect in the repeat runs; an effect the other way counts as inactive or inconclusive; further: nearly all actives have a fitted effect of over 50% in size)
Method in brief: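 Tet-on ROR gamma CHO cells were given compounds for 2 hr, then doxycycline hyclate at 1 uM final, and incubated 16 hr at 37 C. Viability was measured as ATP content by CellTiter-Glo luminescence.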

[7] = target: Nuclear receptor ROR-gamma (Homo sapiens) (UniProt P51449); experiment: qHTS assay to identify small molecule antagonists of the retinoid-related orphan receptor gamma (ROR-gamma) signaling pathway (AID 1159521; active means well fitted curve in the direction sought with a large enough effect in the repeat runs; an effect the other way counts as inactive or inconclusive; further: nearly all actives have a fitted effect of over 50% in size; further: potency means the concentration at half of the fitted maximal effect)
Method in brief: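 Screening format: cell-based luciferase reporter in CHO cells with doxycycline-inducible RORγ. Compound pre-exposure lasts 2 h, doxycycline is 1 uM final, induction runs 16 h at 37 C, and ONE-Glo luminescence is read.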

[8] = qHTS assay to identify small molecule agonists of the AP-1 signaling pathway - cell viability counter screen (AID 1159525); further: nearly all actives have a fitted effect of over 55% in size
Method in brief: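 AP-1-bla ME-180 cells in Opti-MEM with 0.5% dialyzed FBS, compound exposure 5 h at 37 C in 15-point titration. Viability read in the same wells as ATP content by CellTiter-Glo luminescence, normalised to tetra-n-octylammonium bromide and DMSO controls.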

[9] = qHTS assay to identify small molecule agonists of the AP-1 signaling pathway (AID 1159526)
[10] = target: Retinoic acid receptor RXR-alpha (Homo sapiens) (UniProt P19793); experiment: qHTS assay to identify small molecule agonists of the RXR signaling pathway (AID 1159527); further: nearly all actives have a fitted effect of over 35% in size; further: potency means the concentration at half of the fitted maximal effect
Method in brief: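 Fluorescence ratio readout (460 vs 530 nm) from GeneBLAzer RXR-alpha HEK 293T cells after 16 hr compound treatment; cells seeded 5 hr beforehand in low-serum, charcoal-stripped medium.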

Chain of Retinoic acid receptor RXR-alpha (Homo sapiens) (P19793 whole entry, looked up): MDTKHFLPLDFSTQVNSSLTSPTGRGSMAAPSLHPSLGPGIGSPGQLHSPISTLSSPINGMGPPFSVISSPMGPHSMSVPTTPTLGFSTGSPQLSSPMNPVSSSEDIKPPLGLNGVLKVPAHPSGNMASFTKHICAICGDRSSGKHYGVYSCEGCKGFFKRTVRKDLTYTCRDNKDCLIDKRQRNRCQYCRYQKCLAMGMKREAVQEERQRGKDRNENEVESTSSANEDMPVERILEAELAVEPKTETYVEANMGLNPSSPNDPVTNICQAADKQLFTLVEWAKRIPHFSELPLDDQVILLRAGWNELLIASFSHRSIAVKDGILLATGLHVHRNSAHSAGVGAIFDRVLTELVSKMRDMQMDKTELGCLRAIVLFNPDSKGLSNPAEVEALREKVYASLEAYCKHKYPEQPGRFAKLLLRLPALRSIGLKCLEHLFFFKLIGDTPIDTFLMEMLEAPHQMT

| Compound | Potency [1] | outcome [2] | outcome [3] | outcome [4] | Potency [5] | Potency [6] | Potency [7] | Potency [8] | outcome [9] | Potency [10] |
| --- | --- | --- | --- | --- | --- | --- | --- | --- | --- | --- |
| N[C@@H](Cc1ccc(Oc2cc(I)c(O)c(I)c2)c(I)c1)C(=O)O | inactive | inactive | inactive | inactive | inactive | inactive | inactive | inactive | inactive | inactive |
| CCCN1CCC[C@@H]2Cc3nc(N)ncc3C[C@H]21 | inactive | inactive | inactive | inactive | inactive | inactive | inactive | inactive | inactive | inactive |
| S=C=S | inactive | inactive | inactive | inactive | inactive | inactive | inactive | inactive | inactive | inactive |
| O=C(CCl)NCO | inactive | inactive | inactive | inactive | inactive | inactive | inactive | inactive | inactive | inactive |
| CCc1ccc(C2CCNCC2)cc1 | inactive | inactive | inactive | inactive | inactive | inactive | inactive | inactive | inactive | inactive |
| CN1COCN(Cc2cnc(Cl)s2)/C1=N\[N+](=O)[O-] | inactive | inactive | inactive | inactive | inactive | inactive | inactive | inactive | inactive | inactive |
| CCNc1nc(Cl)nc(NC(C)(C)C)n1 | inactive | inactive | inactive | inactive | inactive | inactive | inactive | inactive | inactive | inactive |
| COc1cccc(C=O)c1 | inactive | inactive | inactive | inactive | inactive | inactive | inactive | inactive | inactive | inactive |
| Cn1c(CCCC(=O)O)nc2cc(N(CCCl)CCCl)ccc21 | inactive | inactive | inactive | inactive | inactive | inactive | inactive | inactive | inactive | inactive |
| CCCN1CCC[C@@H]2Cc3[nH]ncc3C[C@H]21 | inactive | inactive | inactive | inactive | inactive | inactive | inactive | inactive | inactive | inactive |
| Cc1cc(OC(=O)N(C)C)nn1C(=O)N(C)C | inactive | inactive | inactive | inactive | inactive | inactive | inactive | inactive | inactive | inactive |
| CCN[C@@H](C)Cc1ccccc1 | inactive | inactive | inactive | inactive | inactive | inactive | inactive | inactive | inactive | inactive |
| CCNP(=S)(OC)O/C(C)=C/C(=O)OC(C)C (stereo unspecified) | inactive | inactive | inactive | inactive | inactive | inactive | inactive | inactive | inactive | inactive |
| CC(C)[N+](C)(CCC(C(N)=O)(c1ccccc1)c1ccccc1)C(C)C | inactive | inactive | inactive | inactive | inactive | inactive | inactive | inactive | inactive | inactive |
| NC(=O)OCCCc1ccccc1 | inactive | inactive | inactive | inactive | inactive | inactive | inactive | inactive | inactive | inactive |
| O=C1CC(=O)NC(=O)N1 | inactive | inactive | inactive | inactive | inactive | inactive | inactive | inactive | inactive | inactive |
| CCOC(=O)NC(C)(C)Cc1ccc(Cl)cc1 | inactive | inactive | inactive | inactive | inactive | inactive | inactive | inactive | inactive | inactive |
| ClCCCCl | inactive | inactive | inactive | inactive | inactive | inactive | inactive | inactive | inactive | inactive |
| CN=CNc1ccc(C)cc1C | inactive | inactive | inactive | inactive | inactive | inactive | inactive | inactive | inactive | – |
| O=P(O)(O)CN(CP(=O)(O)O)CP(=O)(O)O | inactive | inactive | inactive | inactive | inactive | inactive | inactive | inactive | inactive | inactive |
| CCC(C)C(C)(COC(N)=O)COC(N)=O (stereo unspecified) | inactive | inactive | inactive | inactive | inactive | inactive | inactive | inactive | inactive | – |
| C=CC1(C)OC(=O)N(c2cc(Cl)cc(Cl)c2)C1=O (stereo unspecified) | inactive | inactive | inactive | inactive | inactive | inactive | 43 µM (active) and inactive | inactive | inactive | – |
| O=C(Cl)c1ccccc1 | inactive | inactive | inactive | inactive | inactive | inactive | inactive | inactive | inactive | – |
| CC(C)(O)C(Cl)(Cl)Cl | inactive | inactive | inactive | inactive | inactive | inactive | inactive | inactive | inactive | – |
| CCOP(=S)(OCC)Oc1ccc(Cl)cc1Cl | inactive | inactive | inactive | inactive | inactive | inactive | inactive | inactive | inactive | – |
| CCOP(=O)(CN(CCO)CCO)OCC | inactive | inactive | inactive | inactive | inactive | inactive | inactive | inactive | inactive | – |
| CCOC(=O)Nc1cccc(OC(=O)Nc2ccccc2)c1 | inactive | inactive | inactive | inactive | inactive | inactive | inactive | inactive | inactive | – |

| Compound | Potency [1] | outcome [2] | outcome [3] | outcome [4] | Potency [5] | Potency [6] | Potency [7] | Potency [8] | outcome [9] | Potency [10] |
| --- | --- | --- | --- | --- | --- | --- | --- | --- | --- | --- |
| CN1C(=O)COc2c(C(=O)NC3CN4CCC3CC4)cc(Cl)cc21 (stereo unspecified) | inactive | inactive | inactive | inactive | inactive | inactive | inactive | inactive | inactive | – |
| C=C(Cl)CCl | inactive | inactive | inactive | inactive | inactive | inactive | inactive | inactive | inactive | inactive |
| O=C(Cl)C(Cl)Cl | inactive | inactive | inactive | inactive | inactive | inactive | inactive | inactive | inactive | inactive |
| CCN[C@H](C)Cc1cccc(C(F)(F)F)c1 | inactive | inactive | inactive | inactive | inactive | inactive | inactive | inactive | inactive | – |
| C1CN2CCC1CC2 | inactive | inactive | inactive | inactive | inactive | inactive | inactive | inactive | inactive | inactive |
| CCOC(=O)c1ncn2c1CN(C)C(=O)c1c(I)cccc1-2 | inactive | inactive | inactive | inactive | inactive | inactive | inactive | inactive | inactive | – |
| CCN[C@@H](C)Cc1cccc(C(F)(F)F)c1 | inactive | inactive | inactive | inactive | inactive | inactive | inactive | inactive | inactive | inactive |
| O=C(O)C(Br)(Br)Br | inactive | inactive | inactive | inactive | inactive | inactive | inactive | inactive | inactive | inactive |
| COC(=O)[C@@H](N)CCCN/C(N)=N/[N+](=O)[O-] | inactive | inactive | inactive | inactive | inactive | inactive | inactive | inactive | inactive | – |
| CCC1(c2ccccc2)CCC(=O)NC1=O (stereo unspecified) | inactive | inactive | inactive | inactive | inactive | inactive | inactive | inactive | inactive | – |
| CN(CCO)CCO | inactive | inactive | inactive | inactive | inactive | inactive | inactive | inactive | inactive | inactive |
| C=CCCC#N | inactive | inactive | inactive | inactive | inactive | inactive | inactive | inactive | inactive | inactive |
| CCC(C)(C#N)N=NC(C)(C#N)CC (stereo unspecified) | inactive | inactive | inactive | inactive | inactive | inactive | inactive | inactive | inactive | inactive |
| CNC(=O)O/N=C(/CSC)C(C)(C)C | inactive | inactive | inactive | inactive | inactive | inactive | inactive | inactive | inactive | – |
| CC1NCCOC1c1ccccc1 (stereo unspecified) | inactive | inactive | inactive | inactive | inactive | inactive | inactive | inactive | inactive | inactive |
| O=c1[nH]oc2c1CCNC2 | inactive | inactive | inactive | inactive | inactive | inactive | inactive | inactive | inactive | – |
| CC(Cc1ccccc1)NCCCCl (stereo unspecified) | inactive | inactive | inactive | inactive | inactive | inactive | inactive | inactive | inactive | inactive |
| COC1=CC(=O)O[C@@H](/C=C/c2ccccc2)C1 | inactive | inactive | inactive | inactive | inactive | inactive | inactive | inactive | inactive | – |
| CCCCCCC1CCOC1=O (stereo unspecified) | inactive | inactive | inactive | inactive | inactive | inactive | inactive | inactive | inactive | – |
| CCN(CCO)CCO | inactive | inactive | inactive | inactive | inactive | inactive | inactive | inactive | inactive | – |
| ClC(Cl)(Cl)Cl | inactive | inactive | inactive | inactive | inactive | inactive | inactive | inactive | inactive | inactive |
| OCC(Cl)CCl (stereo unspecified) | inactive | inactive | inactive | inactive | inactive | inactive | inactive | inactive | inactive | – |
| CC(C)(N)Cc1ccc(Cl)cc1 | inactive | inactive | inactive | inactive | inactive | inactive | inactive | inactive | inactive | – |
| COC[C@@H](NC(C)=O)C(=O)NCc1ccccc1 | inactive | inactive | inactive | inactive | inactive | inactive | inactive | inactive | inactive | – |
| CCCC[N+](=O)[O-] | inactive | inactive | inactive | inactive | inactive | inactive | inactive | inactive | inactive | – |
| N#CC(Br)(Br)C(N)=O | inactive | inactive | inactive | inactive | inactive | inactive | inactive | – | inactive | 1.55 µM (active) |
| CCCC(C)(COC(N)=O)COC(N)=O | inactive | inactive | inactive | inactive | inactive | inactive | inactive | – | inactive | inactive |
